# Data taken from PubChem BioAssay AID2240 (Broad Institute, 2010).
# Among all 37,000 compounds or so, about 100 (0.27%) were called active. This is one part of a sample in which actives are shown more often than they occur. A number with no mark means an inactive call. No stated cut-off is given here; in the data, active means inhibition above about 85%; inconclusive means no clear call, values can overlap the other calls; inactive means below about 68%.
# Experiment: blocks MITF activity, primary screen, MITF inhibitor project, cell-based, luminescence (AID 2240);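 further: human melanocyte line stably carrying TRPM1 promoter luciferase reporter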
# Details: TRPM1 promoter luciferase, 24 h, hits give high values, concentration not given here
row,SMILES,inhibition
1,COc1ccccc1N1C(=O)NC(=O)C(CCc2ccncc2)(Cc2cccc3ccccc23)C1=O (stereo not given),7.09%
2,CCCN(C/C=C/I)C1CCc2ccc(O)cc2C1 (stereo not given),-11.9%
3,Cc1ncsc1CCCl,-1.18%
4,CN(C)C(=O)Oc1cc(OC(=O)N(C)C)cc(C(O)CNC(C)(C)C)c1 (stereo not given),-14.7%
5,COc1ccc(CNCc2nc3ccccc3c(=O)n2-c2ccc(F)cc2)cc1,8.31%
6,CCCCC/C=C\C/C=C\C/C=C\CCCCCCC(=O)NCCO,-1.85%
7,CC(C)c1c(CN(C)C(C)Cc2ccccc2)n(C)n(-c2ccccc2)c1=O (stereo not given),20.5%
8,CN[C@@H]1C[C@H]2O[C@@](C)([C@@H]1OC)n1c3ccccc3c3c4c(c5c6ccccc6n2c5c31)C(=O)NC4,106% (active)
9,CC=C1CN2C3CC1C1(C(=O)OC)C2CC2(c4ccccc4N(C)C32)C1O (stereo not given),4.01%
10,COC1=CC23CCN(C)[C@H](Cc4cc(OC)c(OC)cc42)C3=CC1=O,2.51%
11,C[C@H]1O[C@@H](O[C@H]2CC[C@]3(CO)C4CC[C@]5(C)[C@@H](C6=CC(=O)OC6)CC[C@]5(O)[C@@H]4CC[C@H]3C2)[C@H](O)[C@H](O)[C@@H]1O[C@@H]1O[C@H](CO)[C@@H](O)[C@H](O)[C@H]1O (stereo not given in full),10.7%
12,c1ccc2c(c1)[I+]c1ccccc1-2,90% (active)
13,COc1ccc2[nH]cc(CCNCc3ccc(Br)cc3)c2c1,-13.8%
14,C[C@H]1CCC/C=C/C2C[C@H](O)C[C@H]2[C@H](O)/C=C\C(=O)O1 (stereo not given in full),108% (active)
15,c1cncc(CNCCc2c[nH]c3ccccc23)c1,1.76%
